Assay results reported in the supplement of paper PMC6555819.

Tested on: VDR:RXRa (NR concentration 270 nM, RXRa partner concentration 90 nM)
Experiment: PBM binding z-score (relative to random genomic background probes); higher = stronger binding; sequences stand for … in GC…GCGATTGACAGCGTAGAATGAAGG
Experimental: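 Protein-binding microarray (Agilent 4x180K custom design, double-stranded 60-nt probes: 5' GC cap, 34-nt variable region, 24-nt constant primer region; full probe sequence given). Purified or IVT nuclear receptor:RXRα heterodimers (3:1 NR:RXRα, mostly 270:90 nM) or homodimers were incubated for 1 h in PBS with 2% milk and no ligand, then detected with Alexa488 antibodies. Fluorescence from o1-orientation probes (~5 replicates averaged) was converted to z-scores against 500 random hg19 background probes. Variable regions are seed direct-repeat (DR0–DR5) sites, all their single-nucleotide variants and half-site ablations.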

Q: ACTATCAGTTGAGACGAGGGCAACCGATAGGTTG was tested. Which PBM binding z-score did it give?
A: 0.625

Q: For CAAACTAGGTCACGGGAAGGTCAAAGTCCGCATG, which PBM binding z-score is on record?
A: 6.27

Q: How did the PBM binding z-score turn out when TCTTGTAGATGAAGCAGGTTAAGAAAGCCTGAGT was run?
A: 0.456

Q: TCGAGTAGGTTAGGGGCATTAAGAATGGCGTCGA was tested. Which PBM binding z-score did it give?
A: 0.706

Q: Which PBM binding z-score does the source give for AGTCAACGTTCACTAGGTAACGTAAGATTCAGCT here?
A: -0.186

Q: Which PBM binding z-score does the source give for TAGCCTAGGTCGGATCGGGCCAGTATACGCTATA here?
A: -0.475

Q: GCGACTGGGGCATCAGGAGGTTACCATAACTTAA was tested. Which PBM binding z-score did it give?
A: 0.558

Q: How did the PBM binding z-score turn out when ACTAGCAGGCCAAGTTTGGGTGACTCAAACAAAG was run?
A: -0.388

Q: GATACAGGGTCAGCTAGAGGCCAGAGCATGGAAA was tested. Which PBM binding z-score did it give?
A: 3.04

Q: With CGATCTAGGTCAAGGACAGTGAATCTCCGCACGC as the sequence, how does the PBM binding z-score read?
A: 0.643

Q: With TCTAATAGTTGATTAGGGCAACCGAAACAGCGGA as the sequence, how does the PBM binding z-score read?
A: 0.582

Q: How did the PBM binding z-score turn out when GCTAGCAGGCCATGTGGGTCACTCAATGACGGGC was run?
A: 0.49

Q: For TTACCAAGGTGAGCTGAGGCCGTTGATCCAACTC, which PBM binding z-score is on record?
A: 0.537

Q: For CCGACTGGGGCAAAAAGGTTACCATACCATCCGG, which PBM binding z-score is on record?
A: 1.28

Q: For ATTAGCAGGCCAAGGGTCACTCAAGATTAGTCCG, which PBM binding z-score is on record?
A: 2.92

Q: Which PBM binding z-score does the source give for CCTACTGGGCCACGAAAGGTCATTGAGTCAGTGA here?
A: 4.67

Q: With TCTATTAGGTGAAGGGCAACCGACGAGTCCGTTT as the sequence, how does the PBM binding z-score read?
A: 0.783

Q: With TAGCCTAGGTCATTCGGGGGCCAGTATAGAAAGC as the sequence, how does the PBM binding z-score read?
A: 3.99

Q: TCGAGTAGGTTTGGGGCATTCAGAATGGCGTCGA was tested. Which PBM binding z-score did it give?
A: -0.0942

Q: With ATATGTAGGTTACATCAGGGTCATTCAGGCTATG as the sequence, how does the PBM binding z-score read?
A: 5.14

Q: CCTGCTACGTCATGGTCAGCTAATCTACAGTATG was tested. Which PBM binding z-score did it give?
A: -0.408

Q: For TAGCCTAGGTCAGATCGAGCCAGTATACGCTATA, which PBM binding z-score is on record?
A: 0.0723

Q: TGTCAAAGTACAAAGGTAACGTAAGTATCCACAC was tested. Which PBM binding z-score did it give?
A: 0.725

Q: With CGTCCAAGGTCATAGGAGGTCAGTGACGACAGAT as the sequence, how does the PBM binding z-score read?
A: 6.55

Q: For ATCTCTAGATAACAAGTTCAGTGAAAGAGAGGAC, which PBM binding z-score is on record?
A: 1.45

Q: Which PBM binding z-score does the source give for CCTCGAAGGACAGAAGGTCAGAGCTGTCCGCTTT here?
A: 0.957

Q: With ACTAGCAGGCCAAGGGTCACCCAAGATTAGTCCG as the sequence, how does the PBM binding z-score read?
A: 3.3

Q: How did the PBM binding z-score turn out when CCTACTGGCCCACGAAAGGTCATTGATTCAGTGA was run?
A: 3.74

Q: How did the PBM binding z-score turn out when TAGCCTAGGTCAATGGGCCAGTATAGTACGCATC was run?
A: 1.1

Q: Which PBM binding z-score does the source give for CCTTACGGGTCACGAGGTTATAACACGACGAGCG here?
A: 5.28

Q: AGAATGAGGTAATTAAGATCAGGGAATTGCGGTC was tested. Which PBM binding z-score did it give?
A: 0.215

Q: ATATGTAGGTTCTCGGGTCATTCAGTTTGCGCAT was tested. Which PBM binding z-score did it give?
A: 5.04

Q: Which PBM binding z-score does the source give for TCTTGTAGATCAGCAGGTTTAGAAAGCTGGCCAA here?
A: 0.532

Q: Which PBM binding z-score does the source give for TCGAGTAGGTTACCAATGAGGCATTCAGCTTTCT here?
A: -0.192

Q: For CCGACTGGGGCATAAGGTTACGATAAGCCAGCCC, which PBM binding z-score is on record?
A: 0.321

Q: TATCGGAGGACACGAAGGTCAGAGCTTTCCAGAG was tested. Which PBM binding z-score did it give?
A: 2.32

Q: Which PBM binding z-score does the source give for TCTTCTAGGTCAACGATGGTCAGCTAATCTGCTA here?
A: 2.41

Q: ATCTCTAGGTAACCAAGTCCAGTGAATGCCGAAC was tested. Which PBM binding z-score did it give?
A: 0.999

Q: For CCGACTGGGGCAAAGGTTACCAAACTCAGTACGA, which PBM binding z-score is on record?
A: 1.91

Q: AATACAGGGTCACTAGGCCAGACTAGGTACGAAT was tested. Which PBM binding z-score did it give?
A: 4.22
